Reference: PubChem BioAssay (NCI)
Compounds without any hit were thinned out: in the full panel of roughly 83,000, 20% have a hit.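 Step 1: grow cells in 96-well plates. Step 2: add test compound at a single concentration. Step 3: incubate 48 h. Step 4: record percent growth.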 Values without a mark were called inactive. Active and inactive are the calls of the source. How the source made its calls: active means growth percent below 10; inactive means the rest.

What follows are molecules tested on T-47D breast (assay: NCI-60 one-dose screen, 48 h (100 = growth as untreated, 0 = no growth, -100 = all killed)). Conditions: 10 µM unless noted.
For `Clc1cccc(CNc2c3ccccc3nc3ccccc23)c1`, the growth was 40.9%. `CC(C)(C)c1ccc(OC(=O)Nc2ccccc2)cc1` gave a growth of 99.7%. Work on `O=C(/C=C/c1ccco1)c1ccccc1O` yielded a growth of 77.7%. In the case of `CC(C)CC(=O)C(CCc1ccccn1)C(C)C` (stereo not drawn), the growth is reported as 96.3%. With `Cc1nn(-c2ccccc2)c2nc3c(nc12)C1=NCCN1C(c1ccc(Cl)cc1)N3` (stereo not drawn) the growth was 75.1%. For `Cc1cc([N+](=O)[O-])c(C)cc1N`, the growth was 111%. Molecule `O=C1/C(=C/c2cc(F)cc(F)c2)Cc2cc(F)cc(F)c21` has a growth of 107%. `N/C(=N\OC(=O)c1ccccc1)C(C(=O)NOC(=O)c1ccccc1)C1CCCCC1` (stereo not drawn) showed a growth of 72.1%. `CCN(CC)CCNC(=O)C(F)(F)C(F)(F)C(F)(F)F` gave a growth of 110%. `O=C(Nc1ccncc1)C(=O)c1cn(S(=O)(=O)c2cccc(Cl)c2F)c2ccccc12` was tested, and the growth was 74.2%. `CC(=O)Oc1c(Cl)c(Cl)c(Cl)c(Cl)c1Cl` gave a growth of 89.2%. Molecule `COc1cnc2c(c1)C(=O)c1c-2n(CCCN2CCNCC2)c(=O)c2cc(Cl)ccc12` has a growth of 58.8%. With `Cc1cc(C#Cc2ccc(C(C)(C)C)cc2)ccc1-n1c(/C=C/c2c(Cl)cccc2Cl)nc2ccccc2c1=O` the growth was 82.5%. With `CS(=O)(=O)c1ccc(C(=O)N/N=C/c2ccccc2Cl)cc1` the growth was 87.5%. With `O=C(/C=C/c1ccccc1)c1c[nH]c2ccccc2c1=O` the growth was 17.3%. In the case of `COC(=O)[C@H](Cc1cn(C)cn1)NC(=O)[C@H](CC(C)C)NC(=O)Nc1cc(C(F)(F)F)cc(C(F)(F)F)c1`, the growth is reported as -64.9% [100 µM] (active). `CS(=O)(=O)c1ccc(C(=O)N/N=C/c2ccccc2O)cc1` gave a growth of 52.4%. With `CCCCCCCCCCCCCC` the growth was 101%. For `C[Si](C)(C)C(c1ccccc1)c1ccccc1`, the growth was 91.4%. With `C=CCN1C(=O)/C(=c2\sc3n(c2=O)C2C(NN=3)N(CC)C(=O)N2CC)c2ccccc21` (stereo not drawn) the growth was 57.6%. Molecule `CNC1=C([N+](=O)[O-])C(c2ccccc2O)C(C#N)=C(c2cccs2)O1` (stereo not drawn) has a growth of 81.7%. For `NS(=O)(=O)c1ccc(CCn2c(SCC(=O)N/N=C/c3cccnc3)nc3ccccc3c2=O)cc1`, the growth was 65.9%. For `O=[N+]([O-])c1ccc(Sc2nc(Cl)nc(NC3CCCC3)n2)cc1`, the growth was -35.4% [100 µM] (active). With `COC(=O)OC1C(O[C@H]2C[C@H]3[C@@H]4CC=C5C[C@@H](O)CC[C@]5(C)[C@H]4CC[C@]3(C)[C@H]2[C@H](C)C(=O)CCC(C)C)OCC(O)C1OC1OCC(O)C(O)C1OC(=O)c1ccc(OC)cc1` (stereo partly drawn) the growth was -5.41% (active). With `CCCCCCCCCCCC1=NC(C)(C)CN1CC(C)O` (stereo not drawn) the growth was 58.9%. `O=C(C(=O)N1CCCC1)c1cn(CCCn2cc(C(=O)C(=O)N3CCCC3)c3cc(Br)ccc32)c2ccc(Br)cc12` was tested, and the growth was 70.8%. With `Cc1c(C(N)=O)sc2ncn(CC(=O)NN=C3CCCCC3)c(=O)c12` the growth was 103%. Work on `Fc1ccc(-c2nc(-c3ccc(-c4nc5ccc(F)cc5[nH]4)cc3)no2)cc1` yielded a growth of 62.8%. In the case of `Cc1cc2nc(CN)[nH]c2cc1C`, the growth is reported as 94.4%. For `N=C(N)c1ccc(-c2ccc(-c3cccs3)s2)cc1F`, the growth was -63.7% (active). With `Oc1c(C(Nc2cccc3ccccc23)c2ccccc2)ccc2cccnc12` (stereo not drawn) the growth was 49.1%. Molecule `CSc1ccc(/C=C2\C=C(CC(=O)NCc3ccc(C(=O)c4ccccc4)cc3)c3cc(F)ccc32)cc1` has a growth of 31.6%. With `CCN(CC)c1ccc(/C=N/N=C(N)N)cc1` the growth was 63.4%. `CC(=O)O[C@@H]1CC2C(C)(C)CCCC2(C)C2=C1C(=O)C(C(C)C)=CC2=O` (stereo partly drawn) was tested, and the growth was -7.86% (active). In the case of `c1ccc(CCn2cccc2)nc1`, the growth is reported as 94.7%. For `c1ccc(-c2nnn(-c3ccccc3)n2)cc1`, the growth was 108%. `Cc1csc(N/N=C/c2ccncc2)n1` gave a growth of 94%. With `COc1ccccc1CNCCCN1C(=O)c2ccc3c4c(ccc(c24)C1=O)C(=O)N(CCCCNCCCN)C3=O` the growth was -45.4% (active).
